Values joined by “and” are separate entries in the source; they are usually repeats but may differ in a detail not shown here. Equal entries are not always repeated. Out of some 5,500 compounds screened, about 2,000 (36%) were called active. Another 18% or so got no clear call; they are omitted. Cut-off read from the data, not from the text of the source: active = normalized growth mostly below about 0.91 (no sharp cut-off); inconclusive = no clear call, values can overlap the other calls; inactive = mostly above about 0.92. This is one part of the list.
Test: chemical genetic growth profiling, strain panel (AID 1159580);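 note: tested at 20 µM; growth read once vehicle control cultures reached saturation at 30 °C; 1 = growth at the plate median or of vehicle wells; lower values mean less growth of the strain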
Details: S. cerevisiae deletion strains, growth OD

Measured: normalized growth

NCC[C@@H](O)C(=O)N[C@@H]1C[C@H](N)[C@@H](O[C@H]2O[C@H](CN)[C@@H](O)[C@H](O)[C@H]2O)[C@H](O)[C@H]1O[C@H]1O[C@H](CO)[C@@H](O)[C@H](N)C1O (stereo partly specified)
inactive: locus YAL013W, strain DEP1, active compounds read low 0.974 | locus YAL021C, strain ccr4, active compounds read low 1.02 | locus YAL026C, strain drs2, active compounds read low 1.02 | locus YAL030W, strain snc1, active compounds read low 1.04 | locus YBL061C, strain skt5, active compounds read low 1.03 | locus YBR009C, strain hhf1, active compounds read low 1.03 | locus YBR021W, strain FUR4, active compounds read low 0.96 | locus YBR023C, strain chs3, active compounds read low 1.04 | locus YBR171W, strain sec66, active compounds read low 1.04 | locus YBR229C, strain ROT2, active compounds read low 0.999 | locus YBR231C, strain swc5, active compounds read low 1.04 | locus YBR279W, strain paf1, active compounds read low 1.03 | locus YCL011C, strain gbp2, active compounds read low 1.03 | locus YCL016C, strain dcc1, active compounds read low 1.04 | locus YCL029C, strain bik1, active compounds read low 1.02 | locus YCL061C, strain MRC1, active compounds read low 1.02 | locus YCL069W, strain vba3, active compounds read low 1.04 | locus YCR088W, strain abp1, active compounds read low 1.03 | locus YDL005C, strain med2, active compounds read low 1.04 | locus YDL035C, strain GPR1, active compounds read low 0.986 | locus YDL040C, strain nat1, active compounds read low 1.04 | locus YDL074C, strain BRE1, active compounds read low 0.983 | locus YDL101C, strain DUN1, active compounds read low 0.999 | locus YDL185W, strain tfp1, active compounds read low 1.02 | locus YDL192W, strain arf1, active compounds read low 1.01 | locus YDR001C, strain nth1, active compounds read low 1.02 | locus YDR069C, strain doa4, active compounds read low 1.03 | locus YDR101C, strain arx1, active compounds read low 0.998 | locus YDR137W, strain rgp1, active compounds read low 1.04 | locus YDR159W, strain sac3, active compounds read low 1.05 | locus YDR162C, strain NBP2, active compounds read low 1.01 | locus YDR195W, strain ref2 1.08 | locus YDR297W, strain sur2, active compounds read low 1.03 | locus YDR318W, strain mcm21, active compounds read low 1.01 | locus YDR334W, strain swr1, active compounds read low 1.01 | locus YDR335W, strain msn5, active compounds read low 1.04 | locus YDR388W, active compounds read low 1.01 | locus YDR392W, strain spt3, active compounds read low 1.06 | locus YDR502C, strain sam2, active compounds read low 1.01 | locus YEL003W, strain gim4, active compounds read low 1.03 | locus YEL037C, strain rad23, active compounds read low 1.03 | locus YEL061C, strain CIN8 (second series), active compounds read low 1.04 | locus YEL061C, strain CIN8, active compounds read low 1 | locus YER015W, strain faa2, active compounds read low 1.03 | locus YER016W, strain bim1, active compounds read low 1 | locus YER110C, active compounds read low 1.03 | locus YER111C, strain swi4, active compounds read low 1.03 | locus YER155C, strain BEM2 (second series), active compounds read low 1.02 | locus YER155C, strain BEM2, active compounds read low 1.01 | locus YER167W, strain BCK2, active compounds read low 0.986 | locus YFR010W, strain ubp6, active compounds read low 1.05 | locus YGL078C, strain dbp3, active compounds read low 1 | locus YGL086W, strain mad1, active compounds read low 1 | locus YGL167C, strain pmr1, active compounds read low 1.03 | locus YGL173C, strain kem1, active compounds read low 1.04 | locus YGL227W, strain vid30, active compounds read low 1.05 | locus YGL240W, strain doc1, active compounds read low 1.01 | locus YGL248W, strain PDE1, active compounds read low 0.999 | locus YGL253W, strain hxk2, active compounds read low 1.02 | locus YGR078C, strain PAC10, active compounds read low 0.997 | locus YGR135W, strain pre9, active compounds read low 0.988 | locus YGR252W, strain gcn5, active compounds read low 0.944 | locus YHR013C, strain ard1, active compounds read low 1.04 | locus YHR027C, strain rpn1, active compounds read low 1.03 | locus YHR030C, strain SLT2, active compounds read low 1.01 and 1.02 | locus YHR079C, strain IRE1 (second series), active compounds read low 1.02 | locus YHR079C, strain IRE1, active compounds read low 1.03 | locus YHR094C, strain hxt1, active compounds read low 1.03 | locus YHR129C, strain ARP1, active compounds read low 1.01 | locus YHR142W, strain chs7, active compounds read low 1.06 | locus YHR200W, strain rpn10, active compounds read low 1.02 | locus YIL066C, strain RNR3, active compounds read low 1 | locus YIL073C, strain SPO22, active compounds read low 1.19 | locus YIL125W, strain kgd1, active compounds read low 1.01 | locus YIR030C, strain dcg1, active compounds read low 1.03 | locus YJL092W, strain hpr5, active compounds read low 1.03 | locus YJL095W, strain BCK1 (second series), active compounds read low 1 | locus YJL095W, strain BCK1, active compounds read low 0.999 and 1.02 | locus YJL115W, strain asf1, active compounds read low 1.04 | locus YJL129C, strain trk1, active compounds read low 1.07 | locus YJL134W, strain LCB3, active compounds read low 1.01 | locus YJL154C, strain vps35, active compounds read low 1.03 | locus YJL164C, strain tpk1, active compounds read low 1.01 | locus YJL166W, strain qcr8, active compounds read low 1.03 | locus YJL168C, strain set2, active compounds read low 1.01 | locus YJL187C, strain SWE1 (second series), active compounds read low 0.999 | locus YJL187C, strain SWE1, active compounds read low 1.03 | locus YJR043C, strain POL32, active compounds read low 0.983 | locus YJR066W, strain TOR1, active compounds read low 0.975 | locus YJR075W, strain HOC1, active compounds read low 0.995 | locus YKL009W, strain mrt4, active compounds read low 1.02 | locus YKL068W, active compounds read low 1.01 | locus YKL085W, strain MDH1 (second series), active compounds read low 1.01 | locus YKL085W, strain MDH1, active compounds read low 1.01 | locus YKL160W, strain elf1, active compounds read low 1.01 | locus YKR001C, strain vps1, active compounds read low 1.01 | locus YKR026C, strain gcn3, active compounds read low 1.07 | locus YKR091W, strain srl3, active compounds read low 1.01 | locus YLL001W, strain dnm1, active compounds read low 1.02 | locus YLL026W, active compounds read low 1.01 | locus YLL041C, strain sdh2, active compounds read low 1.03 | locus YLR027C, strain aat2, active compounds read low 1.02 | locus YLR039C, strain RIC1, active compounds read low 1.04 | locus YLR058C, strain SHM2, active compounds read low 1.01 | locus YLR102C, strain apc9, active compounds read low 1.01 | locus YLR113W, strain HOG1, active compounds read low 1.03 | locus YLR221C, strain rsa3, active compounds read low 1.01 | locus YLR258W, strain gsy2, active compounds read low 1.02 | locus YLR262C, strain YPT6 (second series), active compounds read low 1.03 | locus YLR262C, strain YPT6, active compounds read low 1.04 | locus YLR268W, strain sec22, active compounds read low 1.04 | locus YLR320W, strain mms22, active compounds read low 1.03 | locus YLR330W, strain CHS5, active compounds read low 1.01 | locus YLR342W, strain FKS1 (second series), active compounds read low 0.966 | locus YLR342W, strain FKS1, active compounds read low 1.03 | locus YLR357W, strain rsc2, active compounds read low 1.09 | locus YLR370C, strain arc18, active compounds read low 1.03 | locus YLR371W, strain rom2, active compounds read low 1.01 | locus YLR384C, strain iki3, active compounds read low 1.03 | locus YLR418C, strain cdc73, active compounds read low 1.01 | locus YML016C, strain PPZ1, active compounds read low 1.01 | locus YML032C, strain rad52, active compounds read low 1.01 | locus YML120C, strain ndi1, active compounds read low 1.02 | locus YML124C, strain tub3, active compounds read low 1.01 | locus YMR058W, strain fet3, active compounds read low 1.04 | locus YMR078C, strain ctf18, active compounds read low 1.02 | locus YMR125W, strain sto1, active compounds read low 1.06 | locus YMR129W, active compounds read low 1.03 | locus YMR205C, strain PFK2, active compounds read low 1.05 | locus YMR223W, strain ubp8, active compounds read low 1.01 | locus YMR231W, strain pep5, active compounds read low 1.03 | locus YMR263W, strain SAP30, active compounds read low 1 | locus YMR307W, strain GAS1, active compounds read low 0.921 | locus YNL067W, strain RPL9B, active compounds read low 0.992 | locus YNL071W, strain lat1, active compounds read low 1.02 | locus YNL153C, strain GIM3, active compounds read low 0.996 | locus YNL183C, strain NPR1, active compounds read low 0.952 | locus YNL209W, strain ssb2, active compounds read low 1.02 | locus YNL233W, strain BNI4, active compounds read low 1.02 | locus YNL248C, strain rpa49, active compounds read low 0.984 | locus YNL250W, strain rad50, active compounds read low 1.01 | locus YNL271C, strain bni1, active compounds read low 1.02 | locus YNL298W, strain CLA4, active compounds read low 1.02 | locus YNL307C, strain MCK1, active compounds read low 1.02 | locus YNL322C, strain KRE1 (second series), active compounds read low 1.04 | locus YNL322C, strain KRE1, active compounds read low 1.01 | locus YNR049C, strain mso1, active compounds read low 1.03 | locus YNR052C, strain pop2, active compounds read low 1.02 | locus YOL006C, strain TOP1, active compounds read low 0.932 | locus YOL012C, strain htz1 0.906 | locus YOL147C, strain pex11, active compounds read low 1.02 | locus YOR001W, strain rrp6, active compounds read low 1.05 | locus YOR061W, strain CKA2, active compounds read low 1.01 | locus YOR069W, strain VPS5, active compounds read low 1.01 | locus YOR070C, strain gyp1, active compounds read low 1.03 | locus YOR080W, strain dia2, active compounds read low 1.05 | locus YOR083W, strain WHI5, active compounds read low 1.02 | locus YOR106W, strain vam3, active compounds read low 1.04 | locus YOR136W, strain idh2, active compounds read low 1.02 | locus YOR144C, strain elg1, active compounds read low 1.02 | locus YOR184W, strain ser1, active compounds read low 1.03 | locus YOR231W, strain MKK1, active compounds read low 1 | locus YOR265W, strain rbl2, active compounds read low 1.04 | locus YOR270C, strain vph1, active compounds read low 1.05 | locus YOR290C, strain snf2, active compounds read low 1.04 | locus YOR316C, strain cot1, active compounds read low 1.02 | locus YPL051W, strain arl3, active compounds read low 1.02 | locus YPL078C, strain atp4, active compounds read low 1.03 | locus YPL106C, strain sse1, active compounds read low 1.07 | locus YPL240C, strain hsp82, active compounds read low 1.02 | locus YPL256C, strain CLN2, active compounds read low 1.04 | locus YPR119W, strain clb2, active compounds read low 1.01 | locus YPR141C, strain kar3, active compounds read low 1.01 | locus YPR163C, strain tif3, active compounds read low 1.02 | locus YPR167C, strain met16, active compounds read low 1.02 | strain wtn01, active compounds read low 1.01

— PubChem BioAssay AID1159580 (chemical genetic matrix, 2015)
